Measurements: PubChem BioAssay (NCI)
About 79,000 compounds went through this panel and 15% of them were active in at least one assay; those are over-represented in the sample as a whole. Rule as the data show it: active = growth inhibition above about 70%; inactive = the rest.

Experiments:
[1] = NCI Yeast Anticancer Drug Screen. Data for the mec2-1 strain (AID 157); settings: S. cerevisiae mec2-1 strain, at 50.0 µM, stronger effect = higher value
Method in brief: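 Readout is yeast growth inhibition, normalised to vehicle-treated controls, in the mec2-1 strain exposed to compound.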

[2] = NCI Yeast Anticancer Drug Screen. Data for the sgs1 mgt1 strain (AID 161);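 also: 0% = growth of cultures given vehicle only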; settings: S. cerevisiae sgs1 mgt1 strain, at 50.0 µM, stronger effect = higher value
Method in brief: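 Yeast cells carrying a defined DNA-repair defect were exposed to test compounds. Growth inhibition was measured relative to vehicle-treated controls.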

[3] = NCI Yeast Anticancer Drug Screen. Data for the cln2 rad14 strain (AID 165);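 also: 0% = growth equal to vehicle treated cultures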; settings: S. cerevisiae cln2 rad14 strain, at 50.0 µM, stronger effect = higher value
Method in brief: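 Relative to vehicle controls, growth inhibition of compound-treated cln2 rad14 yeast was recorded.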

[4] = NCI Yeast Anticancer Drug Screen. Data for the mlh1 rad18 strain (AID 175); settings: S. cerevisiae mlh1 rad18 strain growth inhibition; at 50.0 µM; stronger effect = higher value
Method in brief: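 Test agents were incubated with a yeast strain of defined genotype (DNA damage repair defect). Inhibition of growth was derived by comparison with vehicle-exposed cultures.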

[5] = NCI Yeast Anticancer Drug Screen. Data for the bub3 strain (AID 167); settings: S. cerevisiae bub3 mutant strain, at 50.0 µM, stronger effect = higher value
Method in brief: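 Steps: expose the mutant yeast strain to compound; grow alongside vehicle-treated cultures; measure growth; express inhibition against the vehicle cultures.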

Measured: growth inhibition

COc1ccc2c(c1)N(S(=O)(=O)c1ccc(C)cc1)C[C@@H]1c3cc(O)c(OCc4ccccc4)cc3O[C@H]21
inactive: [1] 7.9% | [2] -7.8% | [3] -6.8% | [4] 15.6%

N#Cc1ccc(OCCCCCOc2ccc(C#N)cc2I)c(I)c1
inactive: [1] -2.05% | [2] -8% | [3] -22.8% | [5] -0.85% | [4] -44.1%

Cc1ccc(Cc2nn(C)c(=O)n2N)cc1
inactive: [1] -2.5% | [2] 18.6% | [3] -3% | [5] -13.1% | [4] -18.9%

CCOC(=O)CCCl
inactive: [2] -2.95% | [3] 30.2% | [5] 31.3% | [4] 12.8%

CC1CN(C(C)(C)C)CO1 (stereo unspecified)
inactive: [1] -10.4% | [2] -18.6% | [3] 8.3% | [5] -26.5% | [4] -25.6%

CC(C)OC/N=C(/N)NC#N
inactive: [1] 13.1% | [2] -29.4% | [3] 12.6% | [5] -10.1% | [4] -6.5%

CCOC(=O)/C(C#N)=C/C=C1C=CN(C)C=C1
inactive: [1] -4.4% | [2] -1.4% | [3] -30.9% | [5] 0.1% | [4] -10.1%

CCCCCCCCCCCCCCCC(=O)N=C(C(N)=O)C(N)=O
inactive: [1] -35% | [2] -14.7% | [3] -54% | [5] -22.6% | [4] -19.9%

CCCCCCCNC1=C(O)c2ccccc2C(=O)C1=O
inactive: [1] 15.8% | [2] 2.2% | [3] -44.2% | [5] 12.3% | [4] 6.2%

COc1ccc(/C=C2\N=C(c3ccccc3)OC2=O)c(Cl)c1OC
inactive: [1] -3.5% | [2] -25% | [3] 1.6% | [5] -5.25% | [4] -3%

O=c1[nH][nH]c(=O)c2[nH]cnc12
inactive: [1] -8.2% | [2] 29.1% | [3] -62.6% | [5] -6.3% | [4] -10%

COc1ccc(CC(N)C(=O)OCCCl)cc1 (stereo unspecified)
inactive: [1] -0.4% | [2] 13.8% | [3] 10% | [5] 0.3% | [4] 12%

O=C(Nc1ccccc1)c1cc2cc(N=Nc3ccc(Br)cc3)ccc2oc1=O
inactive: [1] -4.7% | [2] -0.4% | [3] 16.1% | [5] -17.1% | [4] -13.1%

C=CCOC(=O)/C=C/C
inactive: [1] 2.7% | [2] -4.05% | [3] -11.3% | [5] -2.55% | [4] -1.35%

Oc1ccc(Cn2c(-c3ccc(O)cc3)nc3ccccc32)cc1
inactive: [1] -5% | [2] -10.1% | [3] 5.05% | [5] 1.4% | [4] -13.3%

O=C(Nc1cccc(C(F)(F)F)c1)C(=O)C(C(=O)c1ccc(Cl)c(Cl)c1)C1OC(=O)c2ccccc21 (stereo unspecified)
inactive: [1] 19.2% | [2] -1.35% | [3] 63.6% | [5] 45.4% | [4] 37.4%

CCOC(=O)/C(O)=C(/C=N\C(=S)Nc1ccccc1Cl)C(=O)OCC
inactive: [1] -55.3% | [2] -28.4% | [3] 5.35% | [5] -26.2% | [4] -41.4%

CCCCC(C)C(=O)CC(SCC)c1ccc(Cl)c(Cl)c1 (stereo unspecified)
inactive: [1] -26.9% | [2] 17.3% | [3] -12.4% | [5] 8.2% | [4] -0.95%

CCOC(=N)CC(=O)Nc1ccccc1CC
inactive: [1] -0.05% | [2] 11.6% | [3] 4.05% | [5] 12.1% | [4] 20.9%

CNc1nnnn1C1OC(CO)C(O)C1O (stereo unspecified)
inactive: [1] -8.9% | [2] -9.6% | [3] 9.35% | [5] -10.7% | [4] -21.4%

O=S1CCS(=O)CCS(=O)CC1 (stereo unspecified)
inactive: [1] -2.3% | [3] -18.6% | [5] -0.4% | [4] -9.7%

CCOC(=O)c1c(Br)c2c3ccccc3c3ccccc3n2c1C
inactive: [1] -4.9% | [2] -3.75% | [3] -11.8% | [5] 1.8% | [4] 7.25%

COC(=O)NCP(=O)(CNC(=O)OC)CNC(=O)OC
inactive: [1] 1.4% | [2] -1.35% | [3] 8.65% | [5] -4% | [4] 10.7%

CCOc1ccc(CCC(=O)O)cc1
inactive: [1] -9% | [2] -1.65% | [3] 2.8% | [5] -6.1% | [4] 12.1%

ON1c2ccc3ccccc3c2C=CC1(c1ccccc1)c1ccccc1
inactive: [1] -2.75% | [2] -12.6% | [3] 23.2% | [5] 16.5% | [4] 10.9%

C/C=C\c1ccc2oc(-c3ccc4c(c3)OCO4)c(C)c2c1
inactive: [1] 9.9% | [2] 6.15% | [3] -57.8% | [5] -4.6% | [4] -11.3%

N#Cc1ccc(OC(=O)Nc2ccccc2Cl)cc1
inactive: [1] -8.6% | [2] 21.4% | [3] 26.4% | [5] 15.4% | [4] 13.8%

CS[C@]12C(=O)C[C@@]3(C)[C@@H](CC[C@]3(O)C(=O)CO)[C@@H]1CCC1=CC(=O)CC[C@@]12C
inactive: [1] -24% | [2] -15.9% | [3] 28.7% | [5] -54.8% | [4] -20.4%

CCCOc1ccc(C(N)=S)c2ccccc12
inactive: [1] 1.1% | [2] 8.45% | [3] -28.2% | [5] 20.2% | [4] 12.3%

COc1cc(Br)cc(OC)c1Oc1cc(OC)c(OC)c(OC)c1Br
inactive: [1] 12.4% | [2] 36% | [3] 2.4% | [5] 10.8% | [4] 24.9%

CCOC(=S)SCc1ccc([N+](=O)[O-])cc1
inactive: [1] 18.4% | [2] 27.8% | [3] 18.6% | [5] 43% | [4] 16.9%

CCC1OC(=O)C(C)C(OC2CC(C)(O)C(O)C(C)O2)C(C)C(O)C(C)(O)CC(C)C(=O)C(C)C(O)C1C (stereo unspecified)
inactive: [1] -22.6% | [2] 0.5% | [3] -5.4% | [5] -21.2% | [4] -5.15%

CCC1(CCC#N)CCC(N)=CC1=O (stereo unspecified)
inactive: [1] 17.3% | [2] 7.9% | [3] -50% | [5] -6.2% | [4] -0.75%

c1cncc(CCc2ccncc2)c1
inactive: [1] -60.9% | [2] -27.2% | [3] 12.3% | [5] -14.2% | [4] 18.6%

CCC(CO)c1ccccc1 (stereo unspecified)
inactive: [1] -17.7% | [2] -3.1% | [3] -25.4% | [5] -3.1% | [4] -12.1%

O=C1CCC(c2nc3ccccc3[nH]2)N1Cc1cccs1 (stereo unspecified)
inactive: [1] -37.1% | [2] -10.2% | [3] -21.9% | [5] -6.85% | [4] -8.55%

CC(C)C(O)C[N+](=O)[O-] (stereo unspecified)
inactive: [1] 6.8% | [2] 20.3% | [3] 6.25% | [5] 13.6% | [4] 16.6%

Cc1ccc(S(=O)(=O)Nc2ccccc2-c2nc3c(Cl)ccc(Cl)c3c(=O)o2)cc1
inactive: [1] 0.15% | [2] 41.5% | [3] -10.3% | [5] -5.45% | [4] 10.7%

CN(C)c1ccc(S(=O)(=O)c2ccc3nc(N)nc(N)c3c2)cc1
inactive: [1] 16.2% | [2] 5.45% | [3] -26.5% | [5] -5.9% | [4] 3.85%

COc1ccc(C2=NC(C)(C)CO2)cc1C
inactive: [1] -4.15% | [3] -17.9% | [5] 21.1% | [4] 20.5%
